The results in this text go back to ChEMBL document CHEMBL1961873, “Compounds: GSK PKIS; Assays: Nanosyn kinase panel” (2012).

Assay [1] deals with T1, Inhibitor of nuclear factor kappa-B kinase subunit epsilon (Homo sapiens) (UniProt Q14164).
T1 sequence (whole entry): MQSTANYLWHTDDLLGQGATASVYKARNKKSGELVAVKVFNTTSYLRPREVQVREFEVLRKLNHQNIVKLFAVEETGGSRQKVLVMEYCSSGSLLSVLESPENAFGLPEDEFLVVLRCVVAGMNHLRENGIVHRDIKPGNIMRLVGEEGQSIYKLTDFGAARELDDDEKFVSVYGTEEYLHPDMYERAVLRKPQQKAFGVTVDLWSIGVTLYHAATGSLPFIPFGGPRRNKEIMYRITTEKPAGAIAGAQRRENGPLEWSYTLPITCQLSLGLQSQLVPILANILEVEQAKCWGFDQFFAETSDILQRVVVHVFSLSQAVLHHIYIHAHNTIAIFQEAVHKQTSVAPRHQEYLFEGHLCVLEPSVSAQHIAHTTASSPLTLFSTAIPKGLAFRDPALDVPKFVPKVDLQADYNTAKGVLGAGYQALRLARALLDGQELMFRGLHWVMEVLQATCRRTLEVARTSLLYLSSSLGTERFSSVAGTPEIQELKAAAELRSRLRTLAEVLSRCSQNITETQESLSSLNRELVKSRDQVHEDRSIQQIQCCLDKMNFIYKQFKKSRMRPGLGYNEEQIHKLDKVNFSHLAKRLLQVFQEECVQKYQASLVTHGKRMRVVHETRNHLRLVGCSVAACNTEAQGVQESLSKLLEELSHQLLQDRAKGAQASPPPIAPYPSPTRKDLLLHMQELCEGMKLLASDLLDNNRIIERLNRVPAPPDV
The settings on record: at 1 µM.

Assay [2] deals with T2, Serine/threonine-protein kinase Nek1 (Homo sapiens) (UniProt Q96PY6).
T2 sequence (whole entry): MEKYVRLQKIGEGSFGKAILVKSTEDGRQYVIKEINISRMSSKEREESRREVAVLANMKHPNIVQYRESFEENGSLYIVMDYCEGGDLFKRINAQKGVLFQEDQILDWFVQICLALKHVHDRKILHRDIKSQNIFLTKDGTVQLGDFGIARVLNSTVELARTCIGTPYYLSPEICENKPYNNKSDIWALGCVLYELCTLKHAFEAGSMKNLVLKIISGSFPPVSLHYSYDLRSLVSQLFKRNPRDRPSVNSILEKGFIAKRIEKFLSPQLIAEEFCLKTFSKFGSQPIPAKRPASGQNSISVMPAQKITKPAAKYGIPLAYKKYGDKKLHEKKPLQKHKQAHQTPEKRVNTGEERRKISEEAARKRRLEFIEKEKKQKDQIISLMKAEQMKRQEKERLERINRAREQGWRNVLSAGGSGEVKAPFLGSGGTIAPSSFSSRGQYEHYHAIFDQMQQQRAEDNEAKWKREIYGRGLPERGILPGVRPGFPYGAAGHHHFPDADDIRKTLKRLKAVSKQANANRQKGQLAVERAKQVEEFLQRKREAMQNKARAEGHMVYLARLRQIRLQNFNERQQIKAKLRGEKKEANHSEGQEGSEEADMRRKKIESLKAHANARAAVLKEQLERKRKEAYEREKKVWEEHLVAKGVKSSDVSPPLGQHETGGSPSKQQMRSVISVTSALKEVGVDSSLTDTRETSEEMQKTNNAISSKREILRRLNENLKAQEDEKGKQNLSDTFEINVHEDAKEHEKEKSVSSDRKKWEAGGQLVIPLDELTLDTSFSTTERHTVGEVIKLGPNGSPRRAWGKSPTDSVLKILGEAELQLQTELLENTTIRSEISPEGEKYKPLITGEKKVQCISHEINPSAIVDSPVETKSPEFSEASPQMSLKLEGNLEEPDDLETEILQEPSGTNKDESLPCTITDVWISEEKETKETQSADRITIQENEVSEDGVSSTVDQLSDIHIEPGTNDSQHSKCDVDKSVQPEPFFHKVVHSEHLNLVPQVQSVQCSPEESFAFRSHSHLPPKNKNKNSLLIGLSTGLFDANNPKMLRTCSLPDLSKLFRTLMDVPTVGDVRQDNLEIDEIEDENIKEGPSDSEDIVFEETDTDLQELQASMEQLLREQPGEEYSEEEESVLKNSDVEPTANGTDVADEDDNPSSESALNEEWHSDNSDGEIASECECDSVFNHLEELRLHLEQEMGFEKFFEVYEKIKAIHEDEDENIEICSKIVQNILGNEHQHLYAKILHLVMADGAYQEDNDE
The settings on record: at 0.1 µM.

The target of assay [3] is T2, Serine/threonine-protein kinase Nek1 (Homo sapiens). The note with it: at 1 µM.
The target of assay [4] is T3, Serine/threonine-protein kinase Nek2 (Homo sapiens) (UniProt P51955).
T3 sequence (whole entry): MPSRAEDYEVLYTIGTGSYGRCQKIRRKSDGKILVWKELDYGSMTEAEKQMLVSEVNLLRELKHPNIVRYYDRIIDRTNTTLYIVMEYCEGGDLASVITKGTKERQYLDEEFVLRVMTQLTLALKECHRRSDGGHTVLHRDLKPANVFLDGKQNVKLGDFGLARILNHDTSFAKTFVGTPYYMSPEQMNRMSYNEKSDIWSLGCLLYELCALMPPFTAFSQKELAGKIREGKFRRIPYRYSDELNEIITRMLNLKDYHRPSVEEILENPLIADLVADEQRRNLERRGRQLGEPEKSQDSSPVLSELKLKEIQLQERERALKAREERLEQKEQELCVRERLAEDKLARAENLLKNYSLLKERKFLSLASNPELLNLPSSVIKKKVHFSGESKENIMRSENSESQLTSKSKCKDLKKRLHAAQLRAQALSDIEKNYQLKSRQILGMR
The settings on record: at 0.1 µM.

Assay [5] concerns the target T3, Serine/threonine-protein kinase Nek2 (Homo sapiens). The note with it: at 1 µM.
Assay [6] deals with Serine/threonine-protein kinase Nek6 (Homo sapiens) (UniProt Q9HC98). The settings on record: at 0.1 µM.
Sequence of Serine/threonine-protein kinase Nek6 (Homo sapiens) (Q9HC98 whole entry): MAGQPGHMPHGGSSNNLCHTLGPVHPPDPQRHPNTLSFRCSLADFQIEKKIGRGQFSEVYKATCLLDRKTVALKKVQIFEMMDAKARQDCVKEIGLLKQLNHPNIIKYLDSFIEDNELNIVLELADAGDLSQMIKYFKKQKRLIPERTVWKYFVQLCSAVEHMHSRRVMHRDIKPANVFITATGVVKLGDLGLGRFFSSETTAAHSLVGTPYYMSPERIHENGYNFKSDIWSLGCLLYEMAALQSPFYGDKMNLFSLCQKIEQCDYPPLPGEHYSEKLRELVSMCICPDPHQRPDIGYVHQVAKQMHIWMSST
The target is the same in assay [7]. The note with it: at 1 µM.
Assay [8] deals with Serine/threonine-protein kinase Nek7 (Homo sapiens) (UniProt Q8TDX7). The note with it: at 0.1 µM.
Sequence of Serine/threonine-protein kinase Nek7 (Homo sapiens) (Q8TDX7 whole entry, looked up): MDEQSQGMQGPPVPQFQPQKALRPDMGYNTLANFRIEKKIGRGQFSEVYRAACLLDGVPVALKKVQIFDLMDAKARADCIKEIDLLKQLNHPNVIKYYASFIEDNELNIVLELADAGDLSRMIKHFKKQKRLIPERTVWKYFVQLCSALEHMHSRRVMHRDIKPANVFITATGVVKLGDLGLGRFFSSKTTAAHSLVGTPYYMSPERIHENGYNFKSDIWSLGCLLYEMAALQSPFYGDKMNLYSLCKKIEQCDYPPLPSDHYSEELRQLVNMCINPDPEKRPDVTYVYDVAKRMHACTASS
Assay [9] has the same target. The settings on record: at 1 µM.
For assay [10], the target named is T4, Serine/threonine-protein kinase Nek9 (Homo sapiens) (UniProt Q8TD19).
T4 sequence (whole entry): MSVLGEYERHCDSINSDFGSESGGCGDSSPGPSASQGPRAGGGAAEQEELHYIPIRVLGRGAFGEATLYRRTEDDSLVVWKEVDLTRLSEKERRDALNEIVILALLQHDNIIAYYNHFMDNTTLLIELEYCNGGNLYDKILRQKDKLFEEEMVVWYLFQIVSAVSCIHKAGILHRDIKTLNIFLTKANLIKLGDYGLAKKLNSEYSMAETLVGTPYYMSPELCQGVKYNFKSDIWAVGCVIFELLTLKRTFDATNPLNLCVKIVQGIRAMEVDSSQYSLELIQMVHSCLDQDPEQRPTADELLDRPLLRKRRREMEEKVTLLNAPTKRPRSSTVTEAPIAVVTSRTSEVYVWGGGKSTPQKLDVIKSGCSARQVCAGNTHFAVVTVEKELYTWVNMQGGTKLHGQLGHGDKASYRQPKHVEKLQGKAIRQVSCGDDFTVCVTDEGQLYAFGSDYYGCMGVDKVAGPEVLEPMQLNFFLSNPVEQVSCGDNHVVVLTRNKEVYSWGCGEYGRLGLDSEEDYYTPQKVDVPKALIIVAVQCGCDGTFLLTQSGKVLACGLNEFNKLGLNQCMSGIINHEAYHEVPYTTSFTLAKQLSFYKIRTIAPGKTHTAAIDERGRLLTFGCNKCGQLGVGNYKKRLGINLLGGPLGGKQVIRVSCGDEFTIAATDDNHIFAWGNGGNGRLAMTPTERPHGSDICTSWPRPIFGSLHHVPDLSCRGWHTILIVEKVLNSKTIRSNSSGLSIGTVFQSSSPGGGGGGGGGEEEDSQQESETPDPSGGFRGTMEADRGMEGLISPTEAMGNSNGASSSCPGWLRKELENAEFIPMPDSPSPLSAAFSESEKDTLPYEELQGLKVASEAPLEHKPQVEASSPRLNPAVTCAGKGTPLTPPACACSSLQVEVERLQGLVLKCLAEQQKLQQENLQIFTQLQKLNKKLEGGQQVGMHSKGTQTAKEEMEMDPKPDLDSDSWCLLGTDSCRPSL
The settings on record: at 0.1 µM.

The target of assay [11] is T4, Serine/threonine-protein kinase Nek9 (Homo sapiens). The note with it: at 1 µM.
For assay [12], the target named is Serine/threonine-protein kinase PLK1 (Homo sapiens) (UniProt P53350). The settings on record: at 0.1 µM.
Sequence of Serine/threonine-protein kinase PLK1 (Homo sapiens) (P53350 whole entry): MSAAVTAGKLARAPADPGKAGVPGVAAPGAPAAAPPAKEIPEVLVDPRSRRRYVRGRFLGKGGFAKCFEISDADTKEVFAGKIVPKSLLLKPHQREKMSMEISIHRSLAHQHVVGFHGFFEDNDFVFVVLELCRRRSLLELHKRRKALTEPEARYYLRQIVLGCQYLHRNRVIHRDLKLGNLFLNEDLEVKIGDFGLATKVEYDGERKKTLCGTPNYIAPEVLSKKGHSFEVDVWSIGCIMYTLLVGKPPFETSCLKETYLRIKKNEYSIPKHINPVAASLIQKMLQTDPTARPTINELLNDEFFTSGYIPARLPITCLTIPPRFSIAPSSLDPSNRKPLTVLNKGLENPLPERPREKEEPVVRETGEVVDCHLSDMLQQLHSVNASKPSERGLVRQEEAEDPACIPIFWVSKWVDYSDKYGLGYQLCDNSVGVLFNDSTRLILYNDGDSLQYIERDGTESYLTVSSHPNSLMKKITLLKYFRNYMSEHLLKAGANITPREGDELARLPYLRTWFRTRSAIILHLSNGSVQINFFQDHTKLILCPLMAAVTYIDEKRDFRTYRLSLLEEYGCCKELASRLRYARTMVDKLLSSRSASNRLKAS
Assay [13] shares this target. The settings on record: at 1 µM.
Assay [14] deals with T5, Dual specificity protein kinase TTK (Homo sapiens) (UniProt P33981).
T5 sequence (whole entry): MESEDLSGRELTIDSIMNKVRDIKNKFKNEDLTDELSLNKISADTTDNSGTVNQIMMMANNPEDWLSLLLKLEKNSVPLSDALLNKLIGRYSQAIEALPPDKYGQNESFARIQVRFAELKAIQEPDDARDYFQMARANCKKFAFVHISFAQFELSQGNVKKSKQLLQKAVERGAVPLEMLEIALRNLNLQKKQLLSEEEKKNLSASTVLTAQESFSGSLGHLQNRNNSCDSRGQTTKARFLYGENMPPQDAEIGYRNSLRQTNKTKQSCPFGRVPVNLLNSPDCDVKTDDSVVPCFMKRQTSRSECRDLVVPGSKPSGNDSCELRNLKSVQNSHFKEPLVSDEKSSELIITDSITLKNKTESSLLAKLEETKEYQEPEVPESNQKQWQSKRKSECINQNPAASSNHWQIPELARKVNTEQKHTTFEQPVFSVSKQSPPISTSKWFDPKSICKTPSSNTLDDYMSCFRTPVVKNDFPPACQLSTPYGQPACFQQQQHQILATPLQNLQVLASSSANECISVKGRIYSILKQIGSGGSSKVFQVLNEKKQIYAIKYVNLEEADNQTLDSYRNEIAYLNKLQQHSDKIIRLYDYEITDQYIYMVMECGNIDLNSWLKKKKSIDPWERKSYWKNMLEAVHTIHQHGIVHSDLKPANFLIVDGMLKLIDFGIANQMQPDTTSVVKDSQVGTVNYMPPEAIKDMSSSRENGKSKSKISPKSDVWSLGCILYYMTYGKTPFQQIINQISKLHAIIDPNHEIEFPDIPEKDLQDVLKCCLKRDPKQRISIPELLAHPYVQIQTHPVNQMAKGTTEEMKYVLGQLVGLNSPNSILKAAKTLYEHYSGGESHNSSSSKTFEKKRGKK
The note with it: at 0.1 µM.

Assay [15] relates to T6, Receptor-type tyrosine-protein kinase FLT3 (Homo sapiens), P36888 [D835Y].
T6 sequence (whole entry): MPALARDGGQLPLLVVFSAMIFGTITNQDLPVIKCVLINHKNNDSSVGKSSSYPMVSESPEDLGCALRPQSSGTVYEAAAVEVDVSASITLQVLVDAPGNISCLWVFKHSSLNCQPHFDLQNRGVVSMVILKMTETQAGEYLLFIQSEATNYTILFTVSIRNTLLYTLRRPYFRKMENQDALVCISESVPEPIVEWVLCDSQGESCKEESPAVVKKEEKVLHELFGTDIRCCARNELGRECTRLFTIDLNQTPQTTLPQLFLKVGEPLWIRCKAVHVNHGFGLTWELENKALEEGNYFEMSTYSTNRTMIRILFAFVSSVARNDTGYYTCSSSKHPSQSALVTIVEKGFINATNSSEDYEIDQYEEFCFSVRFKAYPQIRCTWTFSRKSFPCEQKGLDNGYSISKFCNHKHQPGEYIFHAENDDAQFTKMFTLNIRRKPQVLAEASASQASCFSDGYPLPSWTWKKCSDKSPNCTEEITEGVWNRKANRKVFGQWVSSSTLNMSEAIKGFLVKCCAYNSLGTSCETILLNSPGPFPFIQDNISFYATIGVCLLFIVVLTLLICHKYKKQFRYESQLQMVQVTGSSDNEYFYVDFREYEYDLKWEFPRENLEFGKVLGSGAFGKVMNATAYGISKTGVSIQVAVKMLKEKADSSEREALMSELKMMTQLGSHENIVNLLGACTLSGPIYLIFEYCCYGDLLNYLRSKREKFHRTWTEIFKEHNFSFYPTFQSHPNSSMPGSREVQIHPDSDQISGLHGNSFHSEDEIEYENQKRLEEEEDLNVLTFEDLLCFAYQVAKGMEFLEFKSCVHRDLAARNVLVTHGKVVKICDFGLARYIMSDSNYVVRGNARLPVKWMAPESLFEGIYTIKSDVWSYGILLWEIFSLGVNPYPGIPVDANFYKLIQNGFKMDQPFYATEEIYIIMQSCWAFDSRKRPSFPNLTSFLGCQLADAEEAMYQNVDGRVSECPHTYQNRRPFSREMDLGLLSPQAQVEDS
The note with it: at 1 µM.

Assay [16] concerns the target Vascular endothelial growth factor receptor 3 (Homo sapiens) (UniProt P35916). The note with it: at 0.1 µM.
The target is the same in assay [17]. The settings on record: at 1 µM.
Assay [18] addresses Macrophage colony-stimulating factor 1 receptor (Homo sapiens) (UniProt P07333). The note with it: at 0.1 µM.
Assay [19] shares this target. The note with it: at 1 µM.
For assay [20], the target named is Tyrosine-protein kinase Fyn (Homo sapiens) (UniProt P06241). The settings on record: at 0.1 µM.
Sequence of Tyrosine-protein kinase Fyn (Homo sapiens) (P06241 2-537 limits assumed): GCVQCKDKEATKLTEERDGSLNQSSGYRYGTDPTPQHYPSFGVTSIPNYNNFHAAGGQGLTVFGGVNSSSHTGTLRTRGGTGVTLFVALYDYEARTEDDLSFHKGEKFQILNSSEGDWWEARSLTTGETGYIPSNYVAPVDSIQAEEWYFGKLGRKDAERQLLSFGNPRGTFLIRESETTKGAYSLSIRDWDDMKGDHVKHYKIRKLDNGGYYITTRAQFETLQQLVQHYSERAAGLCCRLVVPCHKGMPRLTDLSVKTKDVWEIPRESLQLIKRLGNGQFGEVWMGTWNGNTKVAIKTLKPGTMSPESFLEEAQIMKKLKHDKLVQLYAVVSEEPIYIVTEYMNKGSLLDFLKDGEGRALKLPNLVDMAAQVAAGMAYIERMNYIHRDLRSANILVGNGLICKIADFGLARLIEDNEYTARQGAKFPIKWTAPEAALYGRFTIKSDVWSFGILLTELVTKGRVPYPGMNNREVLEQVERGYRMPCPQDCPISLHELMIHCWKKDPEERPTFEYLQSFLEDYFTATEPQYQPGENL

Sequence of Macrophage colony-stimulating factor 1 receptor (Homo sapiens) (P07333 whole entry): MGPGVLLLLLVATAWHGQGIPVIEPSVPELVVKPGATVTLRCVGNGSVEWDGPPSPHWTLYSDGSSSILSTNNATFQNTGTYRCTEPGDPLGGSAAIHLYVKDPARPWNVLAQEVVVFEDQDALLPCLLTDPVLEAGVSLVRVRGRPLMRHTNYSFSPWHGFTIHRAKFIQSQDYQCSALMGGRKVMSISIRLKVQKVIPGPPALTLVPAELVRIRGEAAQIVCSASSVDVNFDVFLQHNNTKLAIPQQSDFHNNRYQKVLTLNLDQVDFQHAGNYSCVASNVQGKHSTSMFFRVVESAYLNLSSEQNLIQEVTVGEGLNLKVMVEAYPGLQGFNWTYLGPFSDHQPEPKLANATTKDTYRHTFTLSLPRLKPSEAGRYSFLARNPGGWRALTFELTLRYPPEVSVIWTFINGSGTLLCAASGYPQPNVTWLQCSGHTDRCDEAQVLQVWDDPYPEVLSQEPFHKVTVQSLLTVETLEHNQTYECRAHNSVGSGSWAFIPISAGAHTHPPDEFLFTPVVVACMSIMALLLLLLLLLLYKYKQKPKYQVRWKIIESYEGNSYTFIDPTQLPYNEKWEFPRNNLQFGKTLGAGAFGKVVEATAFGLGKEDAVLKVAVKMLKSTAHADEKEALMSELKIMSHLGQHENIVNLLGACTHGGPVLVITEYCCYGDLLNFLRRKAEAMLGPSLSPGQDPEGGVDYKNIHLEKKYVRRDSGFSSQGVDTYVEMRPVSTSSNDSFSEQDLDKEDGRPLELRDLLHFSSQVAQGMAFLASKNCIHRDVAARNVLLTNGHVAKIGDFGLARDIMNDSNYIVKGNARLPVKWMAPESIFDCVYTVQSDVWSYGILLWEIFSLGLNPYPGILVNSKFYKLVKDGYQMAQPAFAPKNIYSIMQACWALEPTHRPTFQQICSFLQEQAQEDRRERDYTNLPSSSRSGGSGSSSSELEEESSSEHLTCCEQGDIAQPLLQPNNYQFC
Sequence of Vascular endothelial growth factor receptor 3 (Homo sapiens) (P35916 whole entry): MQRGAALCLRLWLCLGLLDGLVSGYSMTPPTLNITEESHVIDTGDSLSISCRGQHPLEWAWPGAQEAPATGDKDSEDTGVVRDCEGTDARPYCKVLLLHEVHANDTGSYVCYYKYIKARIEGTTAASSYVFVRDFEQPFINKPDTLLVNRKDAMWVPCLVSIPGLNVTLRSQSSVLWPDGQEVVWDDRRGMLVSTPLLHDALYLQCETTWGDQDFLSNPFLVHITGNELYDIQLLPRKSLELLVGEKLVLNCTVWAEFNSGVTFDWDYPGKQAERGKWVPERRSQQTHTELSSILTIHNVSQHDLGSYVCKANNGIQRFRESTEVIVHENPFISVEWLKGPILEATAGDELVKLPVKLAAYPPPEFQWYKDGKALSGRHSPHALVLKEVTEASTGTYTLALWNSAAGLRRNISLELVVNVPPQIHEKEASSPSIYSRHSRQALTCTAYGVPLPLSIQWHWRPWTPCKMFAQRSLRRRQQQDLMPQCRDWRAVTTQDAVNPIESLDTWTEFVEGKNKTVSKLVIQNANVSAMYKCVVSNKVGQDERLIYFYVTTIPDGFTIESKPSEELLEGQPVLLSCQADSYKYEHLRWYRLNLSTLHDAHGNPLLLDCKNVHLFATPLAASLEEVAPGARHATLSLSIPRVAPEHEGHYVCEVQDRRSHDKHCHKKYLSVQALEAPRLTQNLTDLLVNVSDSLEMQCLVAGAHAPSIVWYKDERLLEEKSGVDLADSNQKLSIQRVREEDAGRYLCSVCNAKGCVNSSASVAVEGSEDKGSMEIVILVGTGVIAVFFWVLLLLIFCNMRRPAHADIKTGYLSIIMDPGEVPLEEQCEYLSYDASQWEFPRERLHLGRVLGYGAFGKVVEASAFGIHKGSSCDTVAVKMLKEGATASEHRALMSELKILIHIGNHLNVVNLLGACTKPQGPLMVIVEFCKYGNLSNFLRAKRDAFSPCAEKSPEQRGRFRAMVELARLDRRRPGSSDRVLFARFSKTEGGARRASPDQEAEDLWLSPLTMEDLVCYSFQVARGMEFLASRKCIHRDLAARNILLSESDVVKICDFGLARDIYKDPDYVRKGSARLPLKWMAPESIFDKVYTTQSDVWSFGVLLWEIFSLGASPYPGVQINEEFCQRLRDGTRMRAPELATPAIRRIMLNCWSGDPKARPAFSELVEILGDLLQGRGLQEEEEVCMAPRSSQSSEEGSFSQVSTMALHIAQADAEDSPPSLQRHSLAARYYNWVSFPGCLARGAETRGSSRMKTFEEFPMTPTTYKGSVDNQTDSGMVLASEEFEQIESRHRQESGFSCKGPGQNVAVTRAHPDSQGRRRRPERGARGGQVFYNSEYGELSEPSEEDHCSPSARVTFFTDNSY

`C[C@@H](Oc1cc(-n2cnc3ccc(OC[C@@H](O)CO)cc32)sc1C(N)=O)c1ccccc1Cl`: the inhibition in assay [1] is -0.86%; in assay [2], 13.6%; in assay [3], 55%; in assay [4], 3.01%; in assay [5] it was 19.7%; in [6] it was -1.54%. Further, the inhibition is -3.82% in [7]; 0.63% in assay [8]; 0.36% in [9]; 62.4% in [10]; 91.4% in [11]; 92.2% in [12]. Further, the inhibition in [13] worked out at 93.5%; in assay [14], 1.27%; in assay [15], 8.15%; in [16] it was 3.69%; in assay [17], 22.8%; in [18], 0.22%. Besides, the inhibition in [19] amounted to 9.24%; in [20] it was 0.14%.

Consider `Nc1nccc(-c2c(-c3ccc(F)cc3)nn3cc(C(F)(F)F)ccc23)n1`, for which the inhibition in assay [1] is 0.39%; in assay [2], -0.26%; in assay [3] it was -0.62%; in assay [4] it was 0%; in assay [5] it was 1.3%; in assay [6], 0.29%. Besides, the inhibition in assay [7] was -2.61%; in assay [8] it was -1.44%; in assay [9] it was 0.7%; in [10], 0.57%; in assay [11], 0.92%; in assay [12], 2.53%. In addition, the inhibition in assay [13] is 0.4%; in assay [14] it was 1.73%; in [15], -4.89%; in assay [16], 0.03%; in assay [17], -1.18%; in assay [18] it was -4.62%. Moreover, the inhibition was 7.32% in assay [19] and 0.43% in [20].

What is called inhibition is the relative decrease from the control value, in per cent.
